Screening data: PubChem, The Scripps Research Institute Molecular Screening Center
Sampled rows, rich in hits. Any-hit rate of the full collection: about 4.1%.
hcDAF12 agonist: activates DAF-12 receptor from parasite H. contortus. HEK293 hcDAF-12 lit1-tk-luc reporter, luminescence; 0% DMSO, 100% Δ7-dafachronic acid. activation, % at 6.8 µM. 1.4% of 370,000 active. AID 652067;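 active = activation above the mean of all tested compounds plus 3 SD, cut at about 5.5% in these data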;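 also: 100% = response to 3 µM Δ7-dafachronic acid high control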
hgDAF12 agonist: activates the H. glycines DAF-12 receptor ligand-binding domain; AID 687014; HEK293 GAL4-hgDAF12 UAS-luciferase reporter, agonist luminescence; normalized to butyrate control; activation, % at 6.8 µM; 1.8% of 370,000 active;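 active = activation above a cutoff set at the mean of all screened compounds plus 3 SD, cut at about 10% in these data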;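 also: 0% = DMSO wells and 100% = sodium butyrate wells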
DAX1 inh-1: blocks DAX1 repression of SF-1 activated StAR promoter; HEK293T StAR-luciferase reporter, SF-1/DAX-1 repression relief; inhibition, % at 6.8 µM; 1.1% of 370,000 active; AID 652010;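 active = inhibition above the mean over all tested compounds plus 3 SD, cut at about 3.6% in these data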;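 also: 0% = DAX-1 cells with DMSO and 100% = cells lacking DAX-1 with DMSO; higher inhibition means more luminescence from relief of DAX-1 repression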
ssDAF12 agonist: activates DAF-12 receptor from parasite S. stercoralis | activation, % at 6.8 µM | HEK293 ssDAF-12/GRIP1 lit1-tk-luc reporter, luminescence; % of 3 µM dafachronic acid response | 1% of 370,000 active;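 active = activation above the mean over all tested compounds plus 3 SD, cut at about 0.9% in these data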;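 also: 0% = DMSO-only wells and 100% = 3 µM delta7-dafachronic acid wells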
DAX1 inh-2: inhibits human nuclear receptor DAX1 | HEK293 Gal4-DAX1 luciferase reporter, luminescence | inhibition, % at 6.75 µM | 0.99% of 340,000 active;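 active = inhibition above the mean over all tested compounds plus 3 SD, cut at about 4.2% in these data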;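 also: 0% = DAX1-transfected cells with DMSO and 100% = empty-vector control cells with DMSO; inhibition shows as a rise in luminescence from relieved DAX1 repression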
Target sequence (P51843 207-470 limits assumed): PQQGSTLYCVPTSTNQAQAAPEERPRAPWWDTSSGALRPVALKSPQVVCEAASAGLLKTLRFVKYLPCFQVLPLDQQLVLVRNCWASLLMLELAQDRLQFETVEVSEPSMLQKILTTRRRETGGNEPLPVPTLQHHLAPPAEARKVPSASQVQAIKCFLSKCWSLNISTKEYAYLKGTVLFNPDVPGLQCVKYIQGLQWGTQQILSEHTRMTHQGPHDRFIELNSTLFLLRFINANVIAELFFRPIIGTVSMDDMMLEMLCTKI
LXR ag: counter-screen for hcDAF-12 agonists: agonists of human LXR-beta. shares compounds with hcDAF12 agonist. HEK293 Gal4-LXR tk-luc reporter, luminescence, 24 h; normalized: DMSO 0%, positive control 100%. activation, % at 6.8 µM. 3,400 tested, under 10 active. AID 743027;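 active = mean percent activation of the reporter above a cutoff set as the average over tested compounds plus their standard deviation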
hcDAF12 ag: hcDAF-12 agonism, confirmation assay. shares compounds with hcDAF12 agonist. 61% of 3,400 active. HEK293 hcDAF-12 lit1-tk-luc reporter, luminescence; % of Δ7-dafachronic acid response. activation, % at 6.8 µM;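 active = mean activation across triplicate tests above the threshold derived from the earlier primary screen, cut at about 5.5% in these data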;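 also: 0% = DMSO only wells and 100% = 3 µM Δ7-dafachronic acid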
Active calls of the source: *; · = no result given.

SMILES | hcDAF12 agonist | hgDAF12 agonist | DAX1 inh-1 | ssDAF12 agonist | DAX1 inh-2 | LXR ag | hcDAF12 ag
Cc1ccc(-c2ccc(/C=N/NC(N)=S)o2)cc1 | 10* | 7 | 0 | 1.7* | 3 | 0 | 7.5*
CCC1(c2ccc(Cl)cc2)NC(=S)N(c2ccc(C)c(C)c2)N1 (centres undefined) | 0 | 4 | 0 | -2 | -1 | · | ·
Cc1cc(C)c2oc(-c3ccc(Cl)c(NC(=O)c4ccc(C#N)cc4F)c3)nc2c1 | 6.6* | 1 | 0 | 0 | 1 | 0 | 5.7*
CCOc1ccc(N=Cc2ccccc2O)cc1 | 0 | 4 | 0 | -1 | 3 | · | ·
Cc1ccc(/C=C/C(=O)Nn2cnnc2)cc1 | 0 | 1 | 0 | -1 | 1 | · | ·
c1ccc(-c2csc(Nc3ncccn3)n2)cc1 | 6 | 9 | 2 | -1 | 2 | · | ·
Cn1cccc1/C=C1\Cc2ccccc2C1=O | 12* | 19* | 3.9* | 1.7* | 4.3* | 2 | 9.4*
CCCCN(C)CC(O)Cn1cc(/C=C/C(=O)c2ccc(C)cc2)c2ccccc21 (centres undefined) | 0 | 3 | 0 | -1 | 0 | · | ·
CN(C)c1ccc(N=Cc2nc(-c3ccccc3)oc2OC(=O)c2ccccc2)cc1 | 6.8* | 13* | 2 | -1 | 1 | 0 | 4
CCCc1nc2oc3ccccc3c(=O)c2c(=O)n1-c1ccc(C)cc1 | 11* | 9 | 1 | 1.9* | · | 1 | 12*
Cn1c(=O)c(-c2cc(Br)ccc2N)nc2ccccc21 | 11* | 6 | 2 | 1.2* | 1 | 1 | 13*
COc1ccc2c(c1)C1=NN(/C(C)=C\C(C)=O)C(c3ccccc3)C1CC2 (centres undefined) | 3 | 2 | -1 | 0 | 0 | · | ·
O=C(CNc1cc(S(=O)(=O)N2CCOCC2)ccc1N1CCCC1)Nc1ccc(Cl)cc1 | 0 | -1 | 0 | -1 | -1 | · | ·
COC(=O)CN1C(c2cccc(Cl)c2)=Nc2ccc(Cl)cc2C1c1ccccc1 (centres undefined) | 10* | 1 | 0 | -1 | 0 | 0 | 2
COC(=O)[C@]12C[C@H](CC(=O)NCc3cccs3)C(=O)N(Cc3ccco3)C1=C[C@H](C(C)C)O[C@@H]2C1CC1 | -3 | -3 | -1 | -1 | · | · | ·
Cc1cc(NC(=O)CSc2c[nH]c3ccccc23)no1 | 5 | 4 | 0 | 0 | 1 | · | ·
O=C(/C=C/c1ccco1)Nc1cccc2cccnc12 | 6.8* | 10 | 1 | 1 | 0 | 0 | 7.0*
Cc1ccc(C(=O)Nc2nc3ccccc3n2CCN2CCCC2)cc1 | 9.1* | 14* | 4.3* | 2.7* | 1 | 1 | 8.5*
CC(C)c1onc(C(=O)Nc2sc3c(c2C#N)CCC3)c1[N+](=O)[O-] | 1 | -2 | 0 | -1 | 2 | · | ·
CSCCC(C(=O)Nc1c(C)cccc1C)N1CCN(C/C=C/c2ccccc2)CC1 (centres undefined) | 1 | -3 | -1 | -1 | · | · | ·
Cc1cccc(NC(=O)Nc2cccc3ccccc23)c1 | -2 | 2 | 0 | -1 | 2 | · | ·
CCOC(=O)N/C(N)=N/c1nc2ccccc2s1 | 7.0* | 11* | 4.2* | 0 | 0 | 1 | 5
CC(CC(=O)N1CCc2ccccc21)n1cccn1 (centres undefined) | 11* | 8 | 3 | 0 | 1 | 0 | 5.7*
Cc1cc(SCc2ccc(Cl)cc2Cl)nc(=O)[nH]1 | -1 | 0 | -1 | -1 | 0 | · | ·
[O-][n+]1c2ccccc2c2n1CCCN=C2c1ccc(Cl)cc1 | 8.0* | 3 | 2 | 1 | 2 | 0 | 8.6*
SMILES | hcDAF12 agonist | hgDAF12 agonist | DAX1 inh-1 | ssDAF12 agonist | DAX1 inh-2 | LXR ag | hcDAF12 ag
O=C(Nc1nccs1)c1cnc2sccn2c1=O | 8.5* | 9 | 2 | 1.5* | 1 | 0 | 7.6*
CCN(CC(=O)Nc1c(F)cccc1F)C(=O)C(C)SCc1nc2sc(C)c(C)c2c(=O)[nH]1 (centres undefined) | -2 | -1 | -1 | -1 | 0 | · | ·
CCOc1ccc(S(=O)(=O)NCc2ccccn2)cc1NC(=O)c1ccccc1F | -1 | 3 | 0 | -1 | 1 | · | ·
O=C1c2ccccc2-c2n[nH]c3cccc1c23 | 0 | 3 | -1 | -1 | 0 | · | ·
CC(=O)c1ccc(-c2ccc(C(=O)N3CCC(C(N)=O)CC3)o2)cc1 | 2 | 7 | 0 | -1 | 1 | · | ·
CSc1nnc2sc3cc(C)ccc3n12 | 9.6* | 7 | -1 | 0 | 1 | 0 | 5
CCOC(=O)[C@]12CCCC3=C1N(CCC3)C(=O)[C@@H](CC(=O)NCCC(C)C)C2 | -3 | 1 | 0 | -1 | · | · | ·
C=CC[C@@H](CC(=O)N(CCO)Cc1ccccc1)C(=O)N[C@H](COC(=O)[C@@H](CC=C)Cc1ccc(F)cc1)c1ccccc1 | 7.6* | 0 | -1 | -1 | 0 | 0 | 1
COc1ccc(NC(=O)c2ccc(NC(=O)c3cccs3)cc2)cc1 | -2 | 0 | 1 | -1 | 0 | · | ·
COc1ccc(CN2CCCC(C(=O)N3CCCCC3)C2)cc1OC (centres undefined) | 0 | -1 | 0 | -1 | 0 | · | ·
N=c1oc2cc(O)ccc2cc1C(=O)Nc1nc2ccccc2s1 | 7.2* | 1 | 1 | -1 | 3 | 2 | 11*
COCCn1c(C)cc(C(=O)CSc2nc3ccccc3o2)c1C | 8.4* | 10 | 2 | 0 | 1 | 1 | 4
CC(=O)n1cc(/C=C2/N=C(c3ccccc3)OC2=O)c2ccccc21 | 6.7* | 2 | 0 | 0 | 2 | 0 | 4
COc1cccc(NC(=O)C(Cc2ccccc2)NC(=O)C2CCC(C)CC2)c1 (centres undefined) | 8.6* | 6 | 0 | -1 | -2 | 0 | 2
O=C1C(c2ccnc3ccccc23)=C(O)c2ccccc21 | 26* | 16* | 3 | 3.3* | 1 | 2 | 20*
CCNC(=S)Nc1c(C)n(C)n(-c2ccccc2)c1=O | -1 | 4 | 0 | -1 | 1 | · | ·
CCN(CC)C(=O)Cn1cc(S(=O)(=O)CC(=O)NCCc2ccccc2)c2ccccc21 | 7.6* | 0 | -1 | -1 | -1 | 0 | 1
Cc1cc(N=Nc2ccc(C)c(N=Nc3cc(C)c(N)cc3N)c2)c(N)cc1N | 7.3* | 13* | 2 | 0 | 2 | 2 | 12*
Nc1ccccc1-n1cccc1 | 15* | 7 | 0 | 1.6* | · | 0 | 5
COc1ccc(OCC(=O)N/N=C\c2ccco2)cc1 | -1 | 1 | 0 | -1 | 0 | · | ·
O=C(CSc1ccc(F)cc1)NC1CCCCC1 | 2 | 7 | 1 | -1 | 0 | · | ·
Cc1cccc(C2c3[nH]c4ccccc4c3CCN2C(=O)CN2CCOC2=O)n1 (centres undefined) | 7.0* | -2 | -1 | 0 | 0 | 0 | 6.1*
CC1(C)CC(=O)c2ccc(OCc3ccc([N+](=O)[O-])cc3)cc2O1 | 17* | 10 | 2 | 1.2* | · | 1 | 11*
COc1cc2c(cc1NC(=O)C1CCCO1)oc1ccccc12 (centres undefined) | 12* | 15* | 3 | 2.3* | 1 | 1 | 17*
